This is an account of results in PubChem BioAssay AID1835 (Johns Hopkins Ion Channel Center, 2009).

SMILES strings stand for the structures. About 750 (31%) of roughly 2,400 compounds were called active. Some of the results follow. A number with no mark means an inactive call.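 How the source made its calls: active means median signal gain over dofetilide-blocked control wells reaching their mean plus 3 SD, so readout 1 at least 0; inactive means the rest.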

Chain of Voltage-gated inwardly rectifying potassium channel KCNH2 (Homo sapiens) (Q12809 whole entry, looked up): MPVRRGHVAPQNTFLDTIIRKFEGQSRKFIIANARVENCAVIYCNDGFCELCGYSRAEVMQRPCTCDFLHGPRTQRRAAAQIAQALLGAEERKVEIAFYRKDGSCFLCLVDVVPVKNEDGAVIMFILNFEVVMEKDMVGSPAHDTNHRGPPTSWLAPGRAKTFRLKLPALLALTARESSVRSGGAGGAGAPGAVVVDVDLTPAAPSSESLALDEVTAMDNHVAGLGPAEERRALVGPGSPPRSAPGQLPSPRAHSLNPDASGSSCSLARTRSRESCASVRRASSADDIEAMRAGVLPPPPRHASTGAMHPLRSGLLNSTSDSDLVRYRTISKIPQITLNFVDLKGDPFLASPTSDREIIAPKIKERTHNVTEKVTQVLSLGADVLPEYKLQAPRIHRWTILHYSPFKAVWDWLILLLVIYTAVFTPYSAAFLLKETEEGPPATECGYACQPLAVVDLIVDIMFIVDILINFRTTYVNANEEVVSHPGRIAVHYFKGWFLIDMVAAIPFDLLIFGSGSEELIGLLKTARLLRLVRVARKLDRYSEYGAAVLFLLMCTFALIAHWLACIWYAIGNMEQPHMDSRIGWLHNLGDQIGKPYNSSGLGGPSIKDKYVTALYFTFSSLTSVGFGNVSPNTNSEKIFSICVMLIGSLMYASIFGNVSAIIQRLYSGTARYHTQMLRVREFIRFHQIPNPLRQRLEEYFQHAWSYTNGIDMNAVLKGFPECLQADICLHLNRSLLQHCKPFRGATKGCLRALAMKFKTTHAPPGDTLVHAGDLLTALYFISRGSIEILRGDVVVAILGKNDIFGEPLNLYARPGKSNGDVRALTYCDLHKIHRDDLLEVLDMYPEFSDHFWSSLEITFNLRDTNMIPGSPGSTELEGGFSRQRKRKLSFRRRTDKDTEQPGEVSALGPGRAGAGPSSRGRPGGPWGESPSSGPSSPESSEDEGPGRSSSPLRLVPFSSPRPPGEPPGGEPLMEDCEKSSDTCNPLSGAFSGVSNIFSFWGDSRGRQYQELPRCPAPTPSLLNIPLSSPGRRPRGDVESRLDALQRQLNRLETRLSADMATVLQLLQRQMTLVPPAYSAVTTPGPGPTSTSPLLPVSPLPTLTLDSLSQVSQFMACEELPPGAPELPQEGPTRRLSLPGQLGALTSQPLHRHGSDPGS

The experiment addresses Voltage-gated inwardly rectifying potassium channel KCNH2 (Homo sapiens) (UniProt Q12809). As to the kind of experiment: modulators restoring hERG flux under dofetilide – cell-based, thallium flux, duplicate retest, dofetilide IC70, confirmation (AID 1835). Particulars: hERG cell line, FluxOR thallium flux, dofetilide-blocked; at 10 µM; hits give high values. On the technique in general: The hERG channel carries a current that helps repolarise heart muscle cells.
As for `O=C(CC1CCCC1)Nc1ccc2c(c1)CCC2`, the activity increase over dofetilide control, less the hit threshold was -5%. The same measure for `COC(=O)c1c(N2C(=O)CC(Sc3ncccc3C(=O)O)C2=O)sc(C)c1C` (stereo not drawn): -14%; for `Cc1cccc(-n2cc(-c3ccccc3)[nH]c2=S)c1`: -6%; for `CCCCCN(C(=O)CCC(=O)OC(C)C(=O)c1ccccc1)c1c(N)n(CCCC)c(=O)[nH]c1=O` (stereo not drawn): -16%.

`NC(=O)Cn1nnc(-c2ccc(CN3CCCCC3)cc2)n1`: the activity increase over dofetilide control, less the hit threshold is -23%. In the case of `Cc1nc2ccccc2n1-c1ccccc1`, the activity increase over dofetilide control, less the hit threshold is 3% (active). With `C=CCN(c1ccccc1)S(=O)(=O)c1cccc(C(=O)Nc2nnc(SCC)s2)c1` the figure was -4%; with `COc1cc2c(cc1OC)CN(C(=O)c1ccc3nc[nH]c3c1)CC2`, -2%. The same measure for `S=C(N/N=C/c1cccc2ccccc12)Nc1cccc(Cl)c1`: -8%; for `O=C(Nn1cnnc1)c1ccncc1`: -14%. The same measure for `ON/C=N/C(=S)Nc1ncc(C(F)(F)F)cc1Cl`: 22% (active); for `CCCCc1c(O)nc(SCC(=O)N2CCOCC2)[nH]c1=O`: -10%. On to `CN(C(=S)NC(=O)c1ccccc1)C1CCCCC1`, for which the activity increase over dofetilide control, less the hit threshold was 16% (active). Take `O=C(Nc1ccccc1)N1CCSc2cc(Cl)ccc21`: the activity increase over dofetilide control, less the hit threshold was -1%. The same measure for `Cc1cc(-c2cccc(Br)c2)c(C#N)c(N)n1`: -15%.

Consider `Cc1ccc(C)c(NC(=O)C2C3CCCC2C3c2ccccc2)c1` (stereo not drawn), for which the activity increase over dofetilide control, less the hit threshold was -16%. For the molecule `Cc1ccc(C(C)NC(=S)NC2CCCCC2)cc1C` (stereo not drawn), the activity increase over dofetilide control, less the hit threshold was -6%. The same measure for `Cc1cc(Br)c(NC(=O)COC(=O)C2CC2C)c(Br)c1` (stereo not drawn): -11%; for `COc1ccccc1C(=O)NNC(=O)C(=O)NC1CCCCC1`: 49% (active); for `CCOc1ccc(Nc2ccc([N+](=O)[O-])c3nonc23)cc1`: -6%.

For `S=c1[nH]nc(-c2n[nH]c3c2CCC3)n1/N=C/C=C/c1ccccc1`, the activity increase over dofetilide control, less the hit threshold was -27%. The same measure for `COc1ccc(C(=O)CC(=O)C(=O)Nc2ccc(Cl)cc2)cc1`: 9% (active). With `O=c1[nH]c(N2CCN(c3ccccc3)CC2)nc2c1CCCC2` the figure was 2% (active); with `O=C(NCc1cccc(Cl)c1)c1ccncc1`, -10%; with `O=C(O)Cc1ccc(NC(=O)C2CC=CCC2C(=O)O)cc1` (stereo not drawn), -14%. In the case of `CCCN1CCN(CCCNC(=O)Cn2nc(C)n3c(cc4cc(OC)ccc43)c2=O)CC1`, the activity increase over dofetilide control, less the hit threshold was -13%.

Regarding `Cc1cc(C)c(S(=O)(=O)NCc2ccccn2)c(C)c1`, the activity increase over dofetilide control, less the hit threshold was -6%.

Take `Cc1ccc(-c2c(=O)n(O)c3ccccc3[n+]2[O-])cc1`: the activity increase over dofetilide control, less the hit threshold is 52% (active). The same measure for `O=C(NC(=S)Nc1ccccc1N1CCCC1)c1ccccc1Br`: -2%. The same measure for `S=c1nc(-c2ccccc2)[nH]c2ccc(Br)cc12`: 95% (active); for `O=C(NCCc1ccc(F)cc1)c1coc(=O)c(Br)c1`: -17%. With `CN(NC1OC(=O)c2ccccc21)c1ccccc1[N+](=O)[O-]` (stereo not drawn) the figure was -4%; with `CC1=NN(C(=O)c2ccc(Cl)cc2)C(O)(c2ccccc2)C1` (stereo not drawn), -11%; with `CC(=O)n1nc(-c2ccncc2)nc1SCC(=O)Nc1cccc(Cl)c1`, -10%. Regarding `COc1ccc2nc(N=Nc3c(O)ccc4ccccc34)sc2c1`, the activity increase over dofetilide control, less the hit threshold was 31% (active). The same measure for `COc1ccc(CCNC(=O)CC(NS(=O)(=O)c2ccc(NC(C)=O)cc2)C(C)C)cc1OC` (stereo not drawn): -8%; for `N#Cc1ccc(OCc2nnc(-c3ccc([N+](=O)[O-])cc3)o2)cc1`: -3%; for `CC(C)NC(=S)N/N=C/c1ccc(C(C)(C)C)cc1`: -13%. Turning to `Cc1ccc(-c2onc3ccc(Cl)cc23)cc1`, the activity increase over dofetilide control, less the hit threshold was 0%. With `O=C(CSCc1cnn(-c2ccccc2)c1-n1cccc1)NCc1cccnc1` the figure was -22%. With `Cc1csc(NC(=S)NC(=O)c2ccccc2)n1` the figure was 10% (active).

For `CCCN(CCC)C(=S)NC(=O)c1ccc(Cl)cc1Cl`, the activity increase over dofetilide control, less the hit threshold is 60% (active). The same measure for `CC12CCC(C/C1=N\N=C1\NC(=O)/C(=C\c3ccc(Cl)cc3)S1)C2(C)C` (stereo not drawn): -3%. With `CC1CCCCC1NC(=S)NC(=O)c1cccs1` (stereo not drawn) the figure was 44% (active). The same measure for `O=c1oc2ccccc2c(Cl)c1CN1CCCCC1`: 2% (active); for `CCOCCOCN(C#N)c1nc(OC)nc(N(C)C)n1`: -22%; for `CN1CCN(c2ccc(NC(=O)c3ccc(Br)o3)cc2)CC1`: -2%.

For `OC(CNCC(c1ccc(Cl)cc1Cl)c1c[nH]c2ccccc12)c1ccccc1` (stereo not drawn), the activity increase over dofetilide control, less the hit threshold was -48%. The same measure for `C=CCn1c(=S)[nH]c2ccc(Br)cc2c1=O`: 10% (active); for `COc1ccc(S(=O)(=O)n2nc(C)c(S(=O)(=O)N3CCOCC3)c2C)cc1OC`: -10%. With `O=C(NNC(=S)Nc1ccccc1)c1cccc(S(=O)(=O)N2CCOCC2)c1` the figure was -12%; with `Cc1cnc(C(=O)Nc2nccs2)cn1`, -22%; with `C/C(=N\NC(=O)c1cc2ccccc2cc1O)c1cc2ccccc2o1`, 95% (active). With `C[n+]1ccccc1COc1ccc(C(C)(C)C)cc1` the figure was -15%; with `O=C(CCc1nc(-c2ccccc2)no1)N1CCCC1`, -20%; with `OC(CCN1CCOCC1)c1ccccc1` (stereo not drawn), -20%. Take `Cc1ccc(-n2c(C)cc(C(=O)CN3CCOCC3)c2C)cc1`: the activity increase over dofetilide control, less the hit threshold is -6%. With `S=c1[nH]nc(-c2ccc(Cl)cc2)n1Cc1ccccc1` the figure was -13%; with `Cc1onc(-c2ccccc2)c1C(=O)NC(=S)Nc1sc2c(c1C#N)CCC(C)C2` (stereo not drawn), 24% (active). With `C=CCNC(=S)Nc1sc2c(c1C(=O)OCC)CC(C(C)C)OC2` (stereo not drawn) the figure was -4%; with `CCOC(=O)c1sc2nc(C)[nH]c(=S)c2c1C`, 21% (active); with `C/C(=N\NC(=S)Nc1c(C)cccc1C)c1cc2ccccc2o1`, -5%. With `CCOC(=O)c1c(NS(=O)(=O)Cc2ccccc2)sc2c1CCCC2` the figure was 69% (active); with `CCCCNC(=O)COC(=O)c1ccc(NC(C)=O)cc1`, -18%.

As for `O=C(O)CSc1nc2ccccc2nc1Cc1ccccc1F`, the activity increase over dofetilide control, less the hit threshold was 5% (active). The same measure for `O=C(Nc1cccn(Cc2c(Cl)cccc2Cl)c1=O)c1ccccc1Cl`: -21%. The same measure for `CCC1=NN(C(=O)c2ccc(Cl)cc2)C(O)(c2ccccc2)C1` (stereo not drawn): -24%. With `Cc1nn(-c2cccc(C(F)(F)F)c2)c(Cl)c1/C=N/Nc1cccc(C(=O)O)c1` the figure was -28%. With `CCCCN(C(=O)CC1CCCC1)c1c(N)n(CC(C)C)c(=O)[nH]c1=O`, the activity increase over dofetilide control, less the hit threshold is -4%. With `CCC(=O)NC(c1cccs1)c1ccc2cccnc2c1O` (stereo not drawn) the figure was -8%. The same measure for `CS(=O)(=O)c1sc(C(=O)NC(=S)Nc2ccc(OC(F)(F)F)cc2)c2c1C=CCC2`: 11% (active); for `S=c1nc(-c2ccccc2)c(-c2ccccc2)n[nH]1`: -9%; for `CCN(CC)C(=S)NC(=O)c1ccc(F)cc1`: -9%.
